The supplement of paper PMC10849652
Of roughly 7,900 targets only a part is listed; those with a hit were picked by preference. About 0.6% of all pairs of compound and target were hits. Unmarked numbers belong to inactive results.

Key:
Experiment in all cases: log2 fold change, soluble protein after heating vs DMSO (PISA); higher = thermal stabilisation; K562 cells, 10 uM, 30 min; active = over 0.2 and 3.5 SD of the protein, either way, in both replicates (recomputed)
[1] = compound: C1=CC=C(C=C1)[C@H](COC2=CC3=C(C=C2)NC(=O)N3)NC(=O)C4=CC=CN(C4=O)CC5=CC(=C(C=C5)F)F
Method in brief: (§1)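 K562 cells at 2×10^6 cells/mL were exposed to 10 μM compound for 30 min, then aliquots were heated for 3 min across 48°C-58°C, pooled, and extracted in PBS containing 0.5% NP-40 at 4°C. The supernatant after 21,000xg for 90 min was taken as soluble protein and measured by TMTpro 16plex LC-MS/MS with channel sums equalised. Thermal stability is reported relative to control samples, with values from duplicates. Fold changes are given on a log2 scale.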

[2] = compound: CC1=C(SC2=C1C(=N[C@H](C3=NN=C(N32)C)CC(=O)N)C4=CC=C(C=C4)Cl)C
Method in brief: as §1

[3] = compound: CC1=C2C(=CC=C1)N=C(N(C2=O)C3=CC=CC=C3C)CN4C=NC5=C(N=CN=C54)N
Method in brief: as §1

[4] = compound: Cc1sc2c(c1C)C(c1ccc(Cl)cc1)=N[C@@H](CC(=O)OC(C)(C)C)c1nnc(C)n1-2
Method in brief: as §1

[5] = compound: c1ccc([C@@H]2C[C@H]2NC2CCNCC2)cc1
Method in brief: as §1

Sequence of UniProt P62195 (P62195 whole entry, looked up): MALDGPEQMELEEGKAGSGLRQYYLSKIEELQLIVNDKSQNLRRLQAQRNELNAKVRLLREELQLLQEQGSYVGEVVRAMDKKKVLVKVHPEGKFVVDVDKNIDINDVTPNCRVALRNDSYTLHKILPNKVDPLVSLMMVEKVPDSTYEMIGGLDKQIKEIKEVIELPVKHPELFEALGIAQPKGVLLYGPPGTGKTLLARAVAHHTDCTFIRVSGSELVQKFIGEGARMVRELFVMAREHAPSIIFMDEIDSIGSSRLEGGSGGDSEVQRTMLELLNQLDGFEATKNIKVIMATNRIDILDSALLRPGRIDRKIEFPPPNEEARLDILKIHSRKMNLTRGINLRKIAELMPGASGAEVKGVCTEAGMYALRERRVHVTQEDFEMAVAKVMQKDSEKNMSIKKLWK
Sequence of UniProt Q15172 (Q15172 whole entry, looked up): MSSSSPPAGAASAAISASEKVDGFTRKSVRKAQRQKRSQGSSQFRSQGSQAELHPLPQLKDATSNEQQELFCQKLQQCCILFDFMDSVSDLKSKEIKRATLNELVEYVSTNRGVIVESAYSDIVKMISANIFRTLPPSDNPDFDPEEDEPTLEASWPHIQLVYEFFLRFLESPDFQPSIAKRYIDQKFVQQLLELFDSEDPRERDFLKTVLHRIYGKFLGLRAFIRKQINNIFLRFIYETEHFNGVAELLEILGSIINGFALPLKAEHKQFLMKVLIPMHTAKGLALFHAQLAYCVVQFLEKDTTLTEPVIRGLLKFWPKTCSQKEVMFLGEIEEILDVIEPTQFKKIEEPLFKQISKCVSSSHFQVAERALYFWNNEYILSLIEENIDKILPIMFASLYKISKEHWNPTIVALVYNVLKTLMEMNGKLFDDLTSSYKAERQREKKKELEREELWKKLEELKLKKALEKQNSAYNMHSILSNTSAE
Sequence of UniProt O96013 (O96013 whole entry, looked up): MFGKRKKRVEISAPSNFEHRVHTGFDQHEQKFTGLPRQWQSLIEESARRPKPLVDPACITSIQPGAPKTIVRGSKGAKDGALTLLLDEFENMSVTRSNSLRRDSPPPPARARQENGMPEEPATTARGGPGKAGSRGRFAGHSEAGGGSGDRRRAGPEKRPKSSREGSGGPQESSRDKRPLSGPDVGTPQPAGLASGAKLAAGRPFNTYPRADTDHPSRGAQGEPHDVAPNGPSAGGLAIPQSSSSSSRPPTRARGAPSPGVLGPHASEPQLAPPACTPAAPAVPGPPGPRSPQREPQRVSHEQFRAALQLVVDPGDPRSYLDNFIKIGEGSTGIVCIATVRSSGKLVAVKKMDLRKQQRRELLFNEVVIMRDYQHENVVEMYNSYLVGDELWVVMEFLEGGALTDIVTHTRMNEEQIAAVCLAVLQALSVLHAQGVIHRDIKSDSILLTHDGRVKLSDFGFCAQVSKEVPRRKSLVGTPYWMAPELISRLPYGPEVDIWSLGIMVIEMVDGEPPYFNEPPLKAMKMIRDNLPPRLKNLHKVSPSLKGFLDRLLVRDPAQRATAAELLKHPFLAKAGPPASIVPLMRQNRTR
Sequence of UniProt P53350 (P53350 whole entry, looked up): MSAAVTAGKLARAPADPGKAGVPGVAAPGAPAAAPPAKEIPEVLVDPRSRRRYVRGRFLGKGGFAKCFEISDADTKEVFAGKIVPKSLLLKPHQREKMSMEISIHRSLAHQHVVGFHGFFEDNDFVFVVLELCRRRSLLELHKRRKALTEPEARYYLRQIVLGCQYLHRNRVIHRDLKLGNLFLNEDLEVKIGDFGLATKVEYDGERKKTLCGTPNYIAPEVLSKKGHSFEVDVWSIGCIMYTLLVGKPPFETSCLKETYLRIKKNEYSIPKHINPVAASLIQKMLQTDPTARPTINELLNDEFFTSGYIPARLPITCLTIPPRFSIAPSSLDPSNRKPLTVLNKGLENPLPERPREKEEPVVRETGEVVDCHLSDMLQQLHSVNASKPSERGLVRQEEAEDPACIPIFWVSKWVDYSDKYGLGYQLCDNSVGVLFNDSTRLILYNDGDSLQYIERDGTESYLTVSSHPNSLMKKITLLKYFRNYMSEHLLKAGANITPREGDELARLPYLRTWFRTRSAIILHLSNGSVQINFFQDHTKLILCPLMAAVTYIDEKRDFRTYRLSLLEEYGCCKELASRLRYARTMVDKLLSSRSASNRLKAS
Sequence of UniProt O95394 (O95394 whole entry, looked up): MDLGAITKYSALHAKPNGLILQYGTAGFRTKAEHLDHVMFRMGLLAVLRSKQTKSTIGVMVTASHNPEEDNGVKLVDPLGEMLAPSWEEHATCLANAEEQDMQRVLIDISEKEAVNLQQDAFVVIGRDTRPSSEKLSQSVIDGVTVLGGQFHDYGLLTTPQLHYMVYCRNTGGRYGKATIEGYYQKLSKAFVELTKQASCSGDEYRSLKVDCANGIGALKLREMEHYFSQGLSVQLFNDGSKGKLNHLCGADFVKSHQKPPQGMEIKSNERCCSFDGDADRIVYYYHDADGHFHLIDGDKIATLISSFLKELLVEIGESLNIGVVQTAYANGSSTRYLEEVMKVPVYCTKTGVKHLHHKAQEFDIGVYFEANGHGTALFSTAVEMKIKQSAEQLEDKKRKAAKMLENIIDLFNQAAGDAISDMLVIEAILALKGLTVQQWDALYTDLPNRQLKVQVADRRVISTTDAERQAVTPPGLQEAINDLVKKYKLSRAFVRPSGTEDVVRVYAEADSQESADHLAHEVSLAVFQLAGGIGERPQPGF
Sequence of UniProt Q15004 (Q15004 whole entry, looked up): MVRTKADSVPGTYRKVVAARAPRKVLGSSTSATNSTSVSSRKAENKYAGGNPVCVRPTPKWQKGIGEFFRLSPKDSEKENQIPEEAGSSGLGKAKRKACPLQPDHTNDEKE
Sequence of UniProt Q9UHX1 (Q9UHX1 whole entry, looked up): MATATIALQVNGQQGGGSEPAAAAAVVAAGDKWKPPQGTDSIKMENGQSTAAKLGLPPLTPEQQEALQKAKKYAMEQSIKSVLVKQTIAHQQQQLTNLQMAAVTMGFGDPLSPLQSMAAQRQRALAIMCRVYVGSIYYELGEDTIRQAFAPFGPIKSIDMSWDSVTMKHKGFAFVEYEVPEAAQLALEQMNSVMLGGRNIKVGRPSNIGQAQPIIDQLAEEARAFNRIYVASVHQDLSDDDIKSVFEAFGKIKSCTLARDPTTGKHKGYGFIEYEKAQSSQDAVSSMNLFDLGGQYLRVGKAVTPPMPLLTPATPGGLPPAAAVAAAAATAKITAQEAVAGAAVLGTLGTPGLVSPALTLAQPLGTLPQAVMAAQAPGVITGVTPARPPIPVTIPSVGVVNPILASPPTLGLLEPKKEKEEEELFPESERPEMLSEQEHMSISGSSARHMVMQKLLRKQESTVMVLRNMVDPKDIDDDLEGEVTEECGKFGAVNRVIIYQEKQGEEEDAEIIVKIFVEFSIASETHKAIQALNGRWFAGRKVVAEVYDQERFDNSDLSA
Sequence of UniProt Q9UPN7 (Q9UPN7 whole entry, looked up): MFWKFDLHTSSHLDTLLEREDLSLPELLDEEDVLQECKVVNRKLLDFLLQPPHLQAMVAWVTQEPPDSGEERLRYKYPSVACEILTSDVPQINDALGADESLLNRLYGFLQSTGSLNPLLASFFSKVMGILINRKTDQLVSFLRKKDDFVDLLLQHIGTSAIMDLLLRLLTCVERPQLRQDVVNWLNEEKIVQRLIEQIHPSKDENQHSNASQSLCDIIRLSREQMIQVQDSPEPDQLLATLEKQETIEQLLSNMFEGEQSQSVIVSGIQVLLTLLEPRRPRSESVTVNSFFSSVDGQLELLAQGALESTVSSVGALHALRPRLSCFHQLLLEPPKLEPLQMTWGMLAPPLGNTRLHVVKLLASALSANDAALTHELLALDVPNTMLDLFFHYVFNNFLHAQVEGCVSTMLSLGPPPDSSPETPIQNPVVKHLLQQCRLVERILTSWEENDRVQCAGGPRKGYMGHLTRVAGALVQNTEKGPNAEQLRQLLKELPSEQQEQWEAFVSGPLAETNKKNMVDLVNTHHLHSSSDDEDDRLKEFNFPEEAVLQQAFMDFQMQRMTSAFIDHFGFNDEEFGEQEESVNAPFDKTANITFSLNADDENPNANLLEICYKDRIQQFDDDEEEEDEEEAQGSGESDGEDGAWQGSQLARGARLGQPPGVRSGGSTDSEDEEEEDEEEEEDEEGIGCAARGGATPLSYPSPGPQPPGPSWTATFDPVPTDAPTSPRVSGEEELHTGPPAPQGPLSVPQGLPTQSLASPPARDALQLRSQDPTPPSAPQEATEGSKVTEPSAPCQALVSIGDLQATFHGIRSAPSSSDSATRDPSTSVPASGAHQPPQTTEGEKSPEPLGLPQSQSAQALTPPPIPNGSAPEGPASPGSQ
Sequence of UniProt O43924 (O43924 whole entry, looked up): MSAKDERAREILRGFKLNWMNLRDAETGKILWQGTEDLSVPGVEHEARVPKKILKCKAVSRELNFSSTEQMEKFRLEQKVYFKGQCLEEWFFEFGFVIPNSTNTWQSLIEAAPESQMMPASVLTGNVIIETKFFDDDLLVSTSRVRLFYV
Sequence of UniProt Q969N2 (Q969N2 whole entry, looked up): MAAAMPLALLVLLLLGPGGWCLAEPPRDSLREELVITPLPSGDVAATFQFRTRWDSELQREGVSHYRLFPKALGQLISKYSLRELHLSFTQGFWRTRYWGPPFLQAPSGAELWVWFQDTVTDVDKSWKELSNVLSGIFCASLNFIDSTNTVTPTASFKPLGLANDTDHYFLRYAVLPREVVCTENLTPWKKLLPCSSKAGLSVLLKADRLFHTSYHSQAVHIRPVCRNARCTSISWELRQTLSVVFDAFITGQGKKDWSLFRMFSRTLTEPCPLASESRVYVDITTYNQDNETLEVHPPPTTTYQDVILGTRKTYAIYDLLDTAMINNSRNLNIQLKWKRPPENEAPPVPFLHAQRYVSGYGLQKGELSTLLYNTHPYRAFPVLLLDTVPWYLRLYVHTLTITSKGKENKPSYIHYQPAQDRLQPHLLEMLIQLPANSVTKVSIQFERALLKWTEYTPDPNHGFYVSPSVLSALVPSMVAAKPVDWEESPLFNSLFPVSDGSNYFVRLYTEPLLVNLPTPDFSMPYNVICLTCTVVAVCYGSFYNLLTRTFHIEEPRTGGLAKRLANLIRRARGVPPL

Row | Target | log2 fold change [1] | log2 fold change [2] | log2 fold change [3] | log2 fold change [4] | log2 fold change [5]
1 | PSMC3 (UniProt P17980) | 0.014 | -0.083 | -0.058 | 0 | 0
2 | PPP2R5A (UniProt Q15172) | -0.036 | 0.07 | -0.006 | -0.08 | -0.08
3 | PCLAF (UniProt Q15004) | 0.055 | -0.022 | -0.045 | 0.02 | 0.07
4 | PEA15 isoform 2 (UniProt Q15121) | -0.014 | 0.1 | 0.116 | -0.063 | -0.015
5 | POGLUT1 (UniProt Q8NBL1) | 0.039 | -0.041 | 0.082 | 0.07 | 0.015
6 | PDE6D (UniProt O43924) | -0.053 | 0.238 | -0.004 | -0.13 | 0.017
7 | POLR2C (UniProt P19387) | -0.091 | 0.125 | -0.023 | 0.155 | -0.092
8 | PDIK1L (UniProt Q8N165) | -0.255 | 0.001 | 0.044 | 0.062 | -0.005
9 | PRKD2 isoform 3 (UniProt Q9BZL6) | -0.051 | 0.238 | -0.057 | 0.064 | 0.028
10 | PRKD2 (UniProt M0R346) | 0.081 | – | – | – | –
11 | PCYT1A (UniProt P49585) | -0.035 | 0.005 | 0.056 | -0.012 | 0.019
12 | PHAX (UniProt Q9H814) | 0.014 | -0.019 | -0.015 | -0.024 | 0.022
13 | PSMC5 (UniProt P62195) | 0.017 | -0.087 | -0.045 | 0.006 | 0.01
14 | PTP4A2 (UniProt Q12974) | -0.021 | 0.028 | 0.056 | 0.052 | -0.029
15 | PPP2R5C isoform 2 (UniProt Q13362) | -0.065 | – | – | – | –
16 | POLR2D (UniProt O15514) | 0.003 | 0.134 | -0.006 | 0.17 | 0.045
17 | PPP6R1 (UniProt Q9UPN7) | -0.011 | 0.002 | 0.108 | 0.005 | 0.001
18 | PRPF3 (UniProt O43395) | -0.09 | -0.208 | 0.08 | -0.017 | 0.115
19 | PPP1R14A (UniProt Q96A00) | 0.011 | 0.009 | -0.002 | 0.061 | -0.013

Row | Target | log2 fold change [1] | log2 fold change [2] | log2 fold change [3] | log2 fold change [4] | log2 fold change [5]
20 | PGM3 isoform 4 (UniProt O95394) | -0.082 | 0.039 | 0.066 | 0.012 | -0.088
21 | PRKX (UniProt P51817) | -0.754 (active) | – | – | – | –
22 | PSME4 (UniProt Q14997) | -0.041 | 0.017 | 0.017 | -0.025 | -0.048
23 | PCYT1B (UniProt Q9Y5K3) | -0.063 | -0.003 | 0.022 | 0.042 | 0.034
24 | PPT2 isoform 3 (UniProt Q9UMR5) | 0.015 | -0.062 | -0.011 | -0.053 | 0.03
25 | PFAS (UniProt O15067) | -0.08 | 0.021 | 0.144 | 0.014 | -0.065
26 | PRKAB2 (UniProt O43741) | -0.133 | 0.084 | -0.087 | -0.117 | -0.077
27 | PPP1R12B isoform 6 (UniProt O60237) | -0.051 | – | – | – | –
28 | PIGT (UniProt Q969N2) | 0.022 | 0.142 | -0.013 | 0.276 (active) | -0.021
29 | PDCD6IP (UniProt Q8WUM4) | -0.131 | 0.05 | 0.119 | -0.029 | -0.04
30 | PKN1 isoform 2 (UniProt Q16512) | -0.077 | 0.079 | 0.069 | 0.015 | 0
31 | PTRHD1 (UniProt Q6GMV3) | -0.002 | 0.056 | 0.046 | -0.073 | 0.033
32 | PLCG1 isoform 2 (UniProt P19174) | -0.059 | 0.038 | 0.033 | 0.063 | -0.028
33 | PLCXD1 (UniProt Q9NUJ7) | -0.061 | – | – | – | –
34 | PEX16 isoform 2 (UniProt Q9Y5Y5) | -0.01 | 0.095 | 0.087 | -0.031 | -0.048
35 | PUF60 isoform 2 (UniProt Q9UHX1) | 0.044 | 0.097 | -0.312 | -0.146 | -0.079
36 | PUF60 (UniProt Q9UHX1) | 0.031 | 0.033 | 0.081 | -0.036 | 0.007
37 | POMK (UniProt Q9H5K3) | 0.04 | 0.027 | -0.041 | -0.067 | -0.022
38 | PTGR2 (UniProt Q8N8N7) | 0.004 | 0.055 | 0.581 (active) | -0.043 | -0.091

Row | Target | log2 fold change [1] | log2 fold change [2] | log2 fold change [3] | log2 fold change [4] | log2 fold change [5]
39 | PAK4 (UniProt O96013) | -0.005 | 0.045 | 0.102 | -0.02 | -0.016
40 | POLR2E (UniProt P19388) | -0.013 | 0.094 | -0.023 | 0.054 | -0.06
41 | PYGB (UniProt P11216) | 0.024 | 0.037 | 0.003 | 0.015 | -0.003
42 | PRPF40A (UniProt O75400) | -0.008 | 0.016 | 0.123 | -0.022 | 0.037
43 | PIP4P1 isoform 2 (UniProt Q86T03) | -0.016 | -0.106 | -0.118 | -0.002 | 0.05
44 | PMM2 (UniProt O15305) | 0.003 | 0.046 | -0.027 | 0.06 | 0.009
45 | PIP4K2A (UniProt P48426) | -0.091 | 0.032 | 0.049 | 0.033 | -0.024
46 | PRKCQ (UniProt Q04759) | -0.064 | 0.069 | 0.104 | 0.033 | 0
47 | PLCL1 (UniProt Q15111) | 0.12 | 0.073 | 0.165 | -0.029 | 0.052
48 | POLR2B (UniProt P30876) | -0.028 | 0.105 | 0.047 | 0.159 | -0.053
49 | PRPF4B (UniProt Q13523) | 0.118 | -0.098 | 0 | 0.109 | 0.168
50 | POLR3B (UniProt Q9NW08) | -0.035 | -0.02 | 0.078 | 0.04 | -0.046
51 | PTPA (UniProt A6PVN8) | 0.011 | 0.011 | 0.001 | -0.015 | 0.148
52 | PIK3CD (UniProt O00329) | -0.166 | -0.126 | 0.424 (active) | -0.086 | 0.018
53 | PSMC6 (UniProt P62333) | 0.04 | -0.087 | -0.037 | 0.017 | 0.006
54 | PSMD13 (UniProt Q9UNM6) | -0.008 | -0.096 | -0.046 | -0.028 | 0
55 | PLK1 (UniProt P53350) | 0.02 | 0.037 | 0.019 | -0.012 | 0.007
56 | PCID2 (UniProt Q5JVF3) | -0.18 | 0.057 | 0.159 | 0.033 | -0.071
